High-throughput results: PubChem BioAssay, National Center for Advancing Translational Sciences (NCATS)
FMDV FLuc: FMDV antiviral activity by firefly signal | AID 1745856 | Potency, µM (titrated, usually from 57.5 µM), most hits filed as inhibitors | 120,000 tested, 0.23% active | FMDV antiviral cell assay, firefly luciferase signal; note: nearly all actives have a fitted effect of over 60% in size
FMDV Renilla: shows antiviral activity in FMDV Renilla assay. AID 1745857. Potency, µM (top dose mostly 57.5 µM), actives largely listed as inhibitors. 120,000 tested, 0.32% active. FMDV replicon cells, Renilla luciferase signal; note: nearly all actives have a fitted effect of over 55% in size
A number is an active result; n = inactive; u = inconclusive; ! = not active in a repeat; [ ] = another dose, or the depositor's remark. Only some compounds are listed: those with a hit (about 0.51% of all), similar ones and a draw of the others. Calls come from the whole dose curve.

SMILES	FMDV FLuc	FMDV Renilla
Cc1oc2cc(OCC(=O)NCc3cccs3)ccc2c(=O)c1Oc1ccccc1	n	n
CCN1CCN(c2ncnc3c2cnn3-c2cc(Cl)ccc2C)CC1	n	n
CCc1ccc2occ(CC(=O)Nc3ccc(C)c(C)c3)c2c1	25µM	u
Cc1ccc(CN2C3=NCCCN3c3ccccc32)cc1	n	n
Cc1ccc(NC(=O)c2nc3ccccc3nc2N2CCOCC2)c(Cl)c1	n	n
COc1ccc(C(=O)Oc2c(C)cc(C(O)(C(F)(F)F)C(F)(F)F)cc2C)cc1	10µM	8.91µM
O=C(Nc1ccc2c3c(cccc13)CC2)c1ccc(Cl)cc1	n	n
Cc1ccc2c(CN3CCN(C(=O)c4cccc(F)c4)CC3)cc(=O)oc2c1	n	n
Cc1cccc(NC(=O)c2ccc3c(c2)NC(=O)CS3)c1	n	n
CCOc1cc(Br)c(/C=C2/NC(=O)NC2=O)cc1OC	2.8µM	u
CCOC(=O)c1c(C)sc2c1OC(N)=C(C#N)C21C(=O)N(C)c2ccccc21 (stereo not given)	n	n
O=C(O)c1ccccc1C(=O)/C=C/c1ccc(Cl)cc1	n	28µM
COc1ccc(-c2csc3ncnc(N4CCN(Cc5ccccc5)CC4)c23)cc1	n	n
COc1cc(CN(C(=O)COc2ccc(C)cc2)c2ccccn2)cc(OC)c1OC	n	n
Cc1cc(C(O)(C(F)(F)F)C(F)(F)F)cc(C)c1OC(=O)c1ccccc1F	n	n
Cn1c(SCC(=O)N2CCCC2)nc2ccsc2c1=O	n	n
COc1ccc(NC(=O)c2c(NCc3cccs3)sc3c2CCCCC3)c(OC)c1	n	n
COc1ccc(OC)c(C(=O)NCC2(c3ccc(F)cc3)CCOCC2)c1	n	n
CCOc1ncccc1CNC(=O)c1cc2cc(C)ccc2nc1C	n	n
Cc1cc(C)cc(-n2ccnc2SCC(=O)Nc2ccccc2F)c1	u	20µM
Cc1ccc(F)cc1S(=O)(=O)N(Cc1cc(CN2CCOCC2)cs1)c1ccc(F)cc1	n	n
COc1nc(C(=O)NCC(C)N(C)C)cc2ccccc12 (stereo not given)	n	n
Cn1c(=O)c2c(ncn2CC(=O)Nc2nc(-c3cccc4ccccc34)cs2)n(C)c1=O	n	n
O=S(=O)(c1ccccc1)c1nc(-c2cccs2)oc1N1CCCCC1	n	n
COc1ccc(-c2nc(CSCC(=O)NCc3cccnc3)c(C)o2)cc1	14µM	n
SMILES	FMDV FLuc	FMDV Renilla
CCn1c2c(c(=O)n3ncc(C(=O)N4CCN(c5ccc(Cl)cc5)CC4)c13)CN(Cc1ccc(OC)cc1)CC2	u	22.4µM
CC(=O)Nc1ccc(-c2csc(Nc3ccc(O)cc3)n2)cc1	n	n
OCCCCCCCCCCCCCCCO	n	n
C=CCNc1oc(-c2ccc(COc3cccc(C)c3)o2)nc1C#N	n	n
COc1cc(CN(C(=O)COc2ccc(Br)cc2)c2ccccn2)cc(OC)c1OC	n	22.4µM
COc1ccc(CCNc2ncnc3onc(C)c23)c(OC)c1	u	0.89µM
Cc1cccc(OCCCn2cnc3c2c(=O)n(C)c(=O)n3C)c1	n	n
CN(C)CCCNC(=O)c1cc(-c2ccc(-c3ccccc3)cc2)nc2ccccc12	n	8.9µM
Cc1ccc(N2C(=O)CSC23C(=O)N(CC(=O)Nc2ccc(C(C)C)cc2)c2ccccc23)cc1C (stereo not given)	u	n
CCc1ccccc1Nc1nn2c(=O)c3ccc(C(=O)NCCc4ccccc4)cc3nc2s1	n	n
COc1ccc(-c2nnc(SCc3cc(=O)c4cc(C)cc(C)c4[nH]3)n2C)cc1	u	4µM
COC(=O)c1ccc(COC(=O)C2COc3ccccc3O2)o1 (stereo not given)	n	n[1.06 µM]
Cc1ccc(C)c(S(=O)(=O)NCCc2ccc(Cl)cc2)c1	n	n
Nc1nc(F)nc2c1ncn2[C@@H]1O[C@H](CO)[C@@H](O)[C@@H]1O	u	14µM
Cn1c(=O)c2c(nc(Br)n2CC(=O)c2ccc(F)cc2)n(C)c1=O	n	n
O=C(/C=C/c1ccc(Cl)cc1)c1ccccc1O	n	n
CCn1c2c(c(=O)n3ncc(C(=O)Nc4ccc(F)c(Cl)c4)c13)CN(Cc1ccc(OC)cc1)CC2	n	n
Cc1cccc(C(=O)N2CCN(Cc3ccc(-c4cccc(F)c4)s3)CC2)n1	10µM	u
Cn1nc(CC(=O)Nc2cccc(OC(=O)c3ccc(Cl)cc3)c2)c2ccccc2c1=O	n	n
Cc1[nH]c(SCC(=O)Nc2cccc(S(=O)(=O)N3CCCC3)c2)nc1Cc1ccccc1	14µM	n
S=c1[nH]nc(-c2n[nH]c3c2CCC3)n1/N=C/c1cccc2ccccc12	n	n
CCOc1ccc2c(=O)c(-c3ccc(OC)c(OC)c3)c(C)oc2c1	n	n
C=C(C)COc1ccc2c(C)c(CCC(=O)NCc3ccc(S(N)(=O)=O)cc3)c(=O)oc2c1	4.5µM	7.1µM
